Experimental data as given in PubChem BioAssay (EPA / NIEHS).
Where “and” joins values, the source holds several entries; their conditions need not be identical. Equal values may be shown once. Where a structure was tested more than once in an assay, its records may differ in their call. Calls of active or inactive are those of the source. Rule for the calls: active = hit-call score of the fitted dose curve at least 0.9, where 1 is the maximum; inactive = score below 0.9.

Assays:
[1] = read-out: Matrix Metallopeptidase 1 (MMP1), MMP1 (gene 4312); experiment: BSK_hDFCGF_MMP1: BioMAP Diversity Plus: hDFCGF Assay for Matrix Metallopeptidase 1 (MMP1) Biomarker Activity (AID 2283064); details: primary human foreskin fibroblasts; actives raise or lower the signal
Summary of the method: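 ELISA read-out of MMP1 from human foreskin fibroblasts (primary skin cells), 24 h post-dose. Gain or loss of signal was fitted bidirectionally versus DMSO negative control; cytotoxicity was checked by SRB in parallel cultures.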

[2] = read-out: Vascular cell adhesion molecule 1 (VCAM1), VCAM1 (gene 7412); experiment: BSK_hDFCGF_VCAM1: BioMAP Diversity Plus: hDFCGF Assay for Vascular cell adhesion molecule 1 (VCAM1) Biomarker Activity (AID 2283065); details: primary human foreskin fibroblasts; actives raise or lower the signal;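 for AC50: VCAM-1 protein level quantified by ELISA after 24 h chemical exposure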
Summary of the method: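 Human foreskin fibroblast primary cells dosed with chemical, VCAM-1 measured by ELISA at 24 h. Bidirectional curve fitting relative to DMSO as negative control/baseline.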

[3] = read-out: Plasminogen activator inhibitor-1 (PAI1), SERPINE1 (gene 5054); experiment: BSK_hDFCGF_PAI1: BioMAP Diversity Plus: hDFCGF Assay for Plasminogen activator inhibitor-1 (PAI1) Biomarker Activity (AID 2283066); details: primary human foreskin fibroblasts; actives raise or lower the signal
Summary of the method: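 PAI-1 levels in human dermal foreskin fibroblasts were quantified by ELISA 24 h after dosing, with gain or loss analysed against DMSO. Overt cytotoxicity was checked by sulforhodamine B total-protein staining in parallel cultures.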

[4] = read-out: Interferon-gamma inducible Protein 10 (IP10), CXCL10 (gene 3627); experiment: BSK_KF3CT_IP10: BioMAP Diversity Plus: KF3CT Assay for Interferon-gamma inducible Protein 10 (IP10) Biomarker Activity (AID 2283068); details: primary human keratinocytes with fibroblasts; actives raise or lower the signal
Summary of the method: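 Signal is secreted/surface IP-10 by ELISA in a human primary skin co-culture of keratinocytes and foreskin fibroblasts, taken 24 h post-dosing; DMSO served as negative control.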

[5] = read-out: Interleukin-1 alpha (IL1a), IL1A (gene 3552); experiment: BSK_KF3CT_IL1a: BioMAP Diversity Plus: KF3CT Assay for Interleukin-1 alpha (IL1a) Biomarker Activity (AID 2283070); details: primary human keratinocytes with fibroblasts; actives raise or lower the signal
Summary of the method: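 Primary skin co-culture (keratinocytes, foreskin fibroblasts), 24 h exposure; ELISA for IL-1a; bidirectional curve fit vs DMSO.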

[6] = read-out: TIMP metallopeptidase inhibitor 2 (TIMP2), TIMP2 (gene 7077); experiment: BSK_KF3CT_TIMP2: BioMAP Diversity Plus: KF3CT Assay for TIMP metallopeptidase inhibitor 2 (TIMP2) Biomarker Activity (AID 2283071); details: primary human keratinocytes with fibroblasts; actives raise or lower the signal
Summary of the method: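 TIMP-2 measured by ELISA at 24 h in human keratinocyte/fibroblast primary co-cultures exposed to chemicals. Both increases and decreases were fitted against DMSO. Parallel cultures were stained with SRB for total protein as an overt-cytotoxicity check.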

[7] = read-out: Transforming growth factor beta 1 (TGFb1), TGFB1 (gene 7040); experiment: BSK_KF3CT_TGFb1: BioMAP Diversity Plus: KF3CT Assay for Transforming growth factor beta 1 (TGFb1) Biomarker Activity (AID 2283072); details: primary human keratinocytes with fibroblasts; actives raise or lower the signal
Summary of the method: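 ELISA quantifies TGF-b1 at 24 h post-dose in a primary human skin co-culture of keratinocytes and fibroblasts, with gain or loss judged against DMSO. Parallel SRB total-protein staining flags overt cytotoxicity.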

[8] = read-out: C-C motif chemokine 2 (Homo sapiens) (UniProt P13500); experiment: BSK_KF3CT_MCP1: BioMAP Diversity Plus: KF3CT Assay for Monocyte Chemoattractant Protein 1 (MCP1/CCL2) Biomarker Activity (AID 2283073); details: primary human keratinocytes with fibroblasts; actives raise or lower the signal
Summary of the method: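 Human keratinocyte–foreskin fibroblast co-culture; MCP-1 measured by ELISA 24 h after dosing. Bidirectional fit vs DMSO; cytotoxicity tracked by SRB total protein in parallel cultures.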

[9] = read-out: Matrix Metallopeptidase 9 (MMP9), MMP9 (gene 4318); experiment: BSK_KF3CT_MMP9: BioMAP Diversity Plus: KF3CT Assay for Matrix Metallopeptidase 9 (MMP9) Biomarker Activity (AID 2283074); details: primary human keratinocytes with fibroblasts; actives raise or lower the signal
Summary of the method: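 ELISA read-out of MMP-9 at 24 h post-dosing in a co-culture of human skin keratinocytes and foreskin fibroblasts. Gain or loss of signal was fitted in both directions against DMSO.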

[10] = read-out: urokinase plasminogen activator (uPA), PLAU (gene 5328); experiment: BSK_KF3CT_uPA: BioMAP Diversity Plus: KF3CT Assay for urokinase plasminogen activator (uPA) Biomarker Activity (AID 2283075); details: primary human keratinocytes with fibroblasts; actives raise or lower the signal
Summary of the method: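 Skin co-culture (keratinocytes + foreskin fibroblasts), human primary; 24 h post-dose; uPA by ELISA; gain/loss fit vs DMSO baseline.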

[11] = read-out: CD40, CD40 (gene 958); experiment: BSK_LPS_CD40: BioMAP Diversity Plus: LPS Assay for CD40 Biomarker Activity (AID 2283076); details: primary human HUVEC with PBMC; actives raise or lower the signal
Summary of the method: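 HUVEC plus PBMC co-culture stimulated with LPS; CD40 quantified by ELISA 24 h after compound dosing. Fitting was bidirectional relative to DMSO. SRB staining of parallel cultures flagged overt cytotoxicity.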

[12] = read-out: E-selectin (Homo sapiens) (UniProt P16581); experiment: BSK_LPS_Eselectin: BioMAP Diversity Plus: LPS Assay for Eselectin Biomarker Activity (AID 2283077); details: primary human HUVEC with PBMC; actives raise or lower the signal
Summary of the method: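 Human umbilical vein endothelial cells co-cultured with PBMC under LPS stimulation; cell-surface E-selectin measured by ELISA 24 h after dosing. Change in either direction versus DMSO, with SRB total-protein staining in parallel cultures for cytotoxicity.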

[13] = read-out: Interleukin-8 (IL8), CXCL8 (gene 3576); experiment: BSK_LPS_IL8: BioMAP Diversity Plus: LPS Assay for Interleukin-8 (IL8) Biomarker Activity (AID 2283078); details: primary human HUVEC with PBMC; actives raise or lower the signal
Summary of the method: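 Human umbilical vein endothelial cells co-cultured with PBMC, LPS-stimulated, exposed to compound for 24 h. IL-8 quantified by ELISA; fitted in both directions against DMSO, with SRB total-protein staining of parallel cultures for cytotoxicity.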

[14] = BSK_LPS_SRB: Viability Assessment in the BioMAP Diversity Plus: LPS Assay (AID 2283079); details: primary human HUVEC with PBMC;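 note: total protein by sulforhodamine B absorbance as a cytotoxicity measure; measured one day after compound addition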
Summary of the method: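 Co-culture of human umbilical vein endothelial cells and PBMC, read 24 h after dosing. Total protein by 0.1% SRB staining after 10% TCA fixation, absorbance at 560 nm; bidirectional fit against DMSO.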

[15] = read-out: Interleukin-1 alpha (IL1a), IL1A (gene 3552); experiment: BSK_LPS_IL1a: BioMAP Diversity Plus: LPS Assay for Interleukin-1 alpha (IL1a) Biomarker Activity (AID 2283080); details: primary human HUVEC with PBMC; actives raise or lower the signal
Summary of the method: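 Human umbilical vein endothelial cells co-cultured with PBMC and stimulated with LPS; IL-1a measured by ELISA 24 h after dosing. Bidirectional fitting against DMSO; cytotoxicity checked by SRB staining in parallel cultures.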

[16] = read-out: Monocyte Chemoattractant Protein-1 (MCP1), CCL2 (gene 6347); experiment: BSK_LPS_MCP1: BioMAP Diversity Plus: LPS Assay for Monocyte Chemoattractant Protein-1 (MCP1) Biomarker Activity (AID 2283081); details: primary human HUVEC with PBMC; actives raise or lower the signal;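 for AC50: secreted MCP-1 protein quantified by ELISA in culture supernatant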
Summary of the method: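 Human umbilical vein endothelial cells co-cultured with PBMC, LPS-stimulated; secreted MCP-1 measured by ELISA 24 h after compound addition. Bidirectional curve fitting against DMSO baseline; SRB total-protein staining in parallel cultures for cytotoxicity.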

[17] = BSK_LPS_PGE2: BioMAP Diversity Plus: LPS Assay for Prostaglandin E2 (PGE2) Biomarker Activity (AID 2283082); details: primary human HUVEC with PBMC; actives raise or lower the signal;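 for AC50: secreted prostaglandin E2 measured by ELISA in LPS-stimulated co-culture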
Summary of the method: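 PGE2 release measured by ELISA in an LPS-activated co-culture of human umbilical vein endothelial cells and peripheral blood mononuclear cells, read at 24 h post-dosing. DMSO served as baseline for bidirectional curve fitting.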

[18] = read-out: Macrophage colony-stimulating factor (MCSF), CSF1 (gene 1435); experiment: BSK_LPS_MCSF: BioMAP Diversity Plus: LPS Assay for Macrophage colony-stimulating factor (MCSF) Biomarker Activity (AID 2283083); details: primary human HUVEC with PBMC; actives raise or lower the signal
Summary of the method: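 HUVEC–PBMC co-culture, M-CSF measured by ELISA 24 h after chemical dosing. Fitted in both directions relative to DMSO as negative control; overt cytotoxicity assessed by SRB total-protein staining in parallel cultures.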

[19] = BSK_KF3CT_SRB: Viability Assessment in the BioMAP Diversity Plus: KF3CT Assay (AID 2283069); details: primary human keratinocytes with fibroblasts
Summary of the method: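 SRB read-out at 560 nm (0.1% stain, TCA-fixed cells) gauges overt cytotoxicity in a human skin keratinocyte–fibroblast co-culture 24 h post-dosing. Signal change was fitted bidirectionally relative to DMSO control.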

[20] = read-out: Intercellular Adhesion Molecule 1 (ICAM1), ICAM1 (gene 3383); experiment: BSK_KF3CT_ICAM1: BioMAP Diversity Plus: KF3CT Assay for Intercellular Adhesion Molecule 1 (ICAM1) Biomarker Activity (AID 2283067); details: primary human keratinocytes with fibroblasts; actives raise or lower the signal
Summary of the method: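 Human keratinocyte–foreskin fibroblast co-culture was treated for 24 h. Cell-surface ICAM-1 was quantified by ELISA, fitted bidirectionally relative to DMSO. Cytotoxicity was checked in parallel cultures by SRB total-protein staining.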

Measured: AC50

E-selectin (Homo sapiens), sequence (P16581 whole entry, looked up): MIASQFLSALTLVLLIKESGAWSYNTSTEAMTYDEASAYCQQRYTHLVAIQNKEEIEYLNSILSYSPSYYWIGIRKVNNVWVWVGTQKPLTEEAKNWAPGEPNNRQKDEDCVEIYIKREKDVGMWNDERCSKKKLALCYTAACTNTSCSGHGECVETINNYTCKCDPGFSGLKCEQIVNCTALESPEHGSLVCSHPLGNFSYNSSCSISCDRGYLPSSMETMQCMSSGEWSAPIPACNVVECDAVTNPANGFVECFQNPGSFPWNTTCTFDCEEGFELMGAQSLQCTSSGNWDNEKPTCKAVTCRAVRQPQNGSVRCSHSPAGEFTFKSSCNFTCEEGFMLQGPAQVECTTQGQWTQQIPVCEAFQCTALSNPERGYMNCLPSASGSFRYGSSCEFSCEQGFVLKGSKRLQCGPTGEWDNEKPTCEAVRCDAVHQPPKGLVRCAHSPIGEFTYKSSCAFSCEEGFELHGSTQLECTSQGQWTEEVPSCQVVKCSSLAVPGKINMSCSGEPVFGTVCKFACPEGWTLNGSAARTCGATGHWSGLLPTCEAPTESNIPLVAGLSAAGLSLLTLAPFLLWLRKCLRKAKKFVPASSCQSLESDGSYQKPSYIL

N#Cc1cc([N+](=O)[O-])ccc1N
inactive: [1] | [2] | [3] | [4] | [5] | [6] | [7] | [8] | [9] | [10] | [11] | [12] | [13] | [14] | [15] | [16] | [17] | [18]

C=CC(=O)OCC(F)(F)C(F)F
active: [1] 4.6 µM | [11] 24 µM and 19.9 µM | [12] 45.9 µM and 47.4 µM | [13] 49 µM and 30 µM | [15] 40 µM and 35.4 µM | [16] 20.8 µM | [17] 39.4 µM and 31.6 µM | [18] 30 µM
inactive: [1] | [3] | [4] | [5] | [6] | [8] | [9] | [10] | [14] | [16] | [18]

Cc1ccc(O)cc1C
active: [17] 4.57 µM
inactive: [1] | [2] | [3] | [4] | [19] | [5] | [6] | [7] | [8] | [9] | [10] | [11] | [12] | [13] | [14] | [15] | [16] | [18]

Nc1ccc([N+](=O)[O-])cc1Cl
inactive: [1] | [2] | [3] | [4] | [19] | [5] | [6] | [7] | [8] | [9] | [10] | [11] | [12] | [13] | [14] | [15] | [16] | [17] | [18]

c1cc2c3c(cccc3c1)CC2
inactive: [1] | [2] | [3] | [20] | [4] | [5] | [6] | [7] | [8] | [9] | [10] | [11] | [12] | [13] | [14] | [15] | [16] | [17] | [18]

c1ccc2c(c1)Nc1ccccc1S2
active: [2] 20 µM | [3] 29.4 µM | [6] 27.3 µM | [17] 0.374 µM
inactive: [1] | [4] | [5] | [7] | [8] | [9] | [10] | [11] | [12] | [13] | [14] | [15] | [16] | [18]

O=C(O)C(F)(OC(F)(F)C(F)(F)C(F)(F)F)C(F)(F)F (configuration not stated)
active: [13] 18 µM and 12.1 µM
inactive: [1] | [2] | [3] | [20] | [4] | [19] | [5] | [6] | [8] | [9] | [10] | [11] | [12] | [13] | [14] | [15] | [16] | [17] | [18]
